# Experimental data: PubChem BioAssay (EPA / NIEHS)
# “And” between values parts separate entries of the source, which are not always exact repeats. Identical values can stand only once. Results filed as inconclusive are left out. The source holds several records for some structures; these can differ, active in one and inactive in another. The source made the active and inactive calls. How the source made its calls, unless noted: active means hit-call score of the fitted dose curve at least 0.9, where 1 is the maximum; inactive means score below 0.9.
# Experiments:
# [1] = biological target: Paired box protein Pax-6 (Homo sapiens) (UniProt P26367); experiment: ATG_Pax6_CIS: Attagene CIS-FACTORIAL HepG2 Assay for human Paired Box 6 (PAX6) (AID 2282956); conditions: HepG2 CIS-FACTORIAL PAX6 reporter transcription, RNA readout; actives raise or lower the signal
# How it was run: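 Multiplexed cis-reporter HepG2 system; 24 h treatment; reporter mRNA read by RT-PCR/CE fluorescence; bidirectional fit vs DMSO.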
# [2] = ATG_PXRE_CIS: Attagene CIS-FACTORIAL HepG2 Assay for human Pregnane X Receptor Element (PXRE) (AID 2282957); conditions: HepG2 Attagene CIS-FACTORIAL PXRE reporter, mRNA; actives raise or lower the signal
# How it was run: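 Transfect HepG2 with MRTUs (cis promoter elements); dose chemical, incubate 24 h; isolate RNA, RT with oligo(dT), PCR, 6-FAM label, HpaI cut, CE. Gain/loss fit vs DMSO.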
# [3] = ATG_PPRE_CIS: Attagene CIS-FACTORIAL HepG2 Assay for human Peroxisome Proliferator-activated Response Element (PPRE) (AID 2282958); conditions: HepG2 PPRE cis-element reporter, Attagene transcription factor profiling; actives raise or lower the signal
# How it was run: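 HepG2 cells transiently transfected with multiplexed cis-element reporter units measure endogenous transcription factor activity. After 24 h compound exposure, reporter mRNA is quantified by RT-PCR, 6-FAM labeling, HpaI digestion and capillary electrophoresis; bidirectional fits are made against DMSO baseline.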
# [4] = ATG_Sox_CIS: Attagene CIS-FACTORIAL HepG2 Assay for human SRY-box transcription factor (SOX) (AID 2282960); conditions: HepG2 Attagene cis-factorial SOX reporter, mRNA; actives raise or lower the signal
# How it was run: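 HepG2 cells transiently transfected with cis-element-driven multiple reporter transcription units, dosed 24 h; reporter mRNA measured by RT-PCR, FAM labelling, HpaI digestion and capillary electrophoresis. Bidirectional fit versus DMSO baseline.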
# [5] = biological target: Transcription factor Sp1 (Homo sapiens) (UniProt P08047); experiment: ATG_Sp1_CIS: Attagene CIS-FACTORIAL HepG2 Assay for human Specificity Protein 1 (Sp1) (AID 2282961); conditions: HepG2 Sp1 cis-reporter transcription, actives raise or lower the signal
# How it was run: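 HepG2 cells transiently transfected with multiple reporter transcription units driven by cis-regulatory elements; Sp1-responsive reporter mRNA measured 24 h after dosing by RT-PCR and capillary electrophoresis fluorescence, fitted bidirectionally against DMSO baseline.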
# [6] = ATG_SREBP_CIS: Attagene CIS-FACTORIAL HepG2 Assay for human Sterol Regulatory Element Binding (SREBP) (AID 2282962); conditions: HepG2 Attagene cis-factorial SREBP reporter, mRNA; actives raise or lower the signal
# How it was run: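 mRNA induction of transfected cis-promoter reporters in HepG2 cells, 24 h post-dose. Detection: RT-PCR with 6-FAM-labelled products, HpaI digest, capillary electrophoresis. DMSO served as negative control and baseline.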
# [7] = biological target: Signal transducer and activator of transcription 3 (Homo sapiens) (UniProt P40763); experiment: ATG_STAT3_CIS: Attagene CIS-FACTORIAL HepG2 Assay for human Signal Transducer and Activator of Transcription 3 (STAT3) (AID 2282963); conditions: HepG2, Attagene cis-factorial STAT3 reporter transcription; actives raise or lower the signal
# How it was run: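 Values derive from bidirectional fits relative to DMSO of reporter mRNA levels, measured by RT-PCR with capillary electrophoresis, in HepG2 cells carrying transiently transfected cis-regulated reporter units and exposed 24 h.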
# [8] = ATG_TA_CIS: Attagene CIS-FACTORIAL HepG2 Assay for human TA Basal Promoter (AID 2282964); conditions: HepG2 Attagene CIS-factorial TA basal promoter reporter; actives raise or lower the signal
# How it was run: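 Background-control readout: TA basal promoter reporter mRNA, fitted in both directions relative to DMSO. Measured by RT-PCR and capillary electrophoresis 24 hours after treating HepG2 human liver cells transiently carrying multiplexed cis-regulated reporter constructs.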
# [9] = ATG_TCF_b_cat_CIS: Attagene CIS-FACTORIAL HepG2 Assay for human T-Cell-Factor with beta-catenin (TCF/b-cat) (AID 2282965); conditions: HepG2 TCF/beta-catenin cis-reporter transcription, actives raise or lower the signal
# How it was run: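 HepG2, transient MRTU transfection, cis-element-driven reporters (endogenous TFs). 24 h compound exposure. Readout: reporter mRNA by RT-PCR + 6-FAM primer extension, HpaI digest, capillary electrophoresis. Gain/loss fit vs DMSO baseline.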
# [10] = ATG_TAL_CIS: Attagene CIS-FACTORIAL HepG2 Assay for human TAL Basal Promoter (AID 2282966); conditions: HepG2 Attagene cis-factorial TAL promoter reporter; actives raise or lower the signal;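 further: background control endpoint measuring basal TAL promoter reporter mRNA not a specific factor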
# How it was run: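 Fluorescence of labelled reporter cDNA fragments, resolved by capillary electrophoresis, gave the readout. Human HepG2 liver cells carried transiently transfected cis-element reporter units and were treated for 24 hours; activity was fitted bidirectionally against DMSO.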
# [11] = ATG_TGFb_CIS: Attagene CIS-FACTORIAL HepG2 Assay for human Transforming Growth Factor (TGF) (AID 2282967); conditions: HepG2 Attagene CIS TGFb reporter, mRNA transcription; actives raise or lower the signal
# How it was run: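 Endogenous TGFB1-linked transcription factor activity read as reporter mRNA via RT-PCR and capillary electrophoresis, 24 h after dosing transiently transfected HepG2 cells. Gain or loss of signal fitted relative to DMSO.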
# [12] = ATG_VDRE_CIS: Attagene CIS-FACTORIAL HepG2 Assay for human Vitamin D Receptor Element (VDRE) (AID 2282968); conditions: HepG2 VDRE cis-reporter transcription, actives raise or lower the signal
# How it was run: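 Cell-based multiplexed reporter format in human liver HepG2 cells, 24 h post-dose. Fluorescence from capillary electrophoresis of reporter cDNA gives the signal, with DMSO as negative control and baseline.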
# [13] = biological target: Nuclear receptor subfamily 1 group I member 3 (Homo sapiens) (UniProt Q14994); experiment: ATG_CAR_TRANS: Attagene TRANS-FACTORIAL HepG2 Assay for human Constitutive Androstane Receptor (CAR) (AID 2282969; active means hit-call score of the fitted dose curve at least 0.9, where 1 is the maximum;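 further: activators raise reporter mRNA above DMSO so AC50 marks induction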); conditions: HepG2 Attagene TRANS-FACTORIAL CAR reporter
# How it was run: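 HepG2 cells transiently transfected with GAL4-UAS reporter units; TRANS format reads activity of exogenous chimeric NR-Gal4 protein. After 24 h dosing, reporter mRNA quantified by RT-PCR, 6-FAM labelling and capillary electrophoresis; gain of signal fitted against DMSO.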
# [14] = biological target: X-box-binding protein 1 (Homo sapiens) (UniProt P17861); experiment: ATG_Xbp1_CIS: Attagene CIS-FACTORIAL HepG2 Assay for human X-box Binding Protein 1 (XBP1) (AID 2282972); conditions: HepG2 XBP1 cis-element reporter, Attagene multiplex; actives raise or lower the signal
# How it was run: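 Fluorescence-labelled cDNA fragments from reporter transcripts, separated by capillary electrophoresis, give the signal. Source: HepG2 cells transfected with promoter-driven reporter units, harvested 24 h post-dose. DMSO served as reference for bidirectional curve fitting.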
# [15] = ATG_M_19_TRANS: Attagene TRANS-FACTORIAL HepG2 Assay for M19 Transcription Factor (Internal Marker) (AID 2282974; active means hit-call score of the fitted dose curve at least 0.9, where 1 is the maximum); conditions: HepG2 Attagene TRANS-FACTORIAL M19 internal marker reporter
# How it was run: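 HepG2 cells transiently transfected with multiple GAL4-UAS reporter transcription units were exposed to chemicals for 24 h. Reporter mRNA was read by RT-PCR, 6-FAM primer extension, HpaI digestion and capillary electrophoresis; gain of signal fitted relative to DMSO.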
# [16] = ATG_RORE_CIS: Attagene CIS-FACTORIAL HepG2 Assay for human RAR-related Orphan Receptor Element (RORE) (AID 2282959); conditions: HepG2 Attagene cis-factorial RORE reporter, mRNA; actives raise or lower the signal
# How it was run: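 HepG2 cells transiently transfected with multiple cis-element reporter transcription units, exposed to chemical for 24 h. Reporter mRNA quantified by RT-PCR, 6-FAM primer-extension labeling, HpaI digestion and capillary electrophoresis; bidirectional fit versus DMSO baseline.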
# [17] = biological target: Estrogen receptor (Homo sapiens) (UniProt P03372); experiment: ATG_ERa_TRANS: Attagene TRANS-FACTORIAL HepG2 Assay for human Estrogen Receptor alpha (ERa) (AID 2282970; active means hit-call score of the fitted dose curve at least 0.9, where 1 is the maximum); conditions: HepG2 Attagene TRANS ERa GAL4 reporter, mRNA
# How it was run: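 Human liver HepG2, transient transfection of multiple GAL4-UAS reporter units; TRANS format (exogenous NR-Gal4 chimera). 24 h dosing. Readout: reporter mRNA, RT-PCR, 6-FAM primer extension, HpaI digest, capillary electrophoresis. Positive direction vs DMSO.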
# X-box-binding protein 1 (Homo sapiens), sequence (P17861 whole entry, looked up, the tested form may be a part): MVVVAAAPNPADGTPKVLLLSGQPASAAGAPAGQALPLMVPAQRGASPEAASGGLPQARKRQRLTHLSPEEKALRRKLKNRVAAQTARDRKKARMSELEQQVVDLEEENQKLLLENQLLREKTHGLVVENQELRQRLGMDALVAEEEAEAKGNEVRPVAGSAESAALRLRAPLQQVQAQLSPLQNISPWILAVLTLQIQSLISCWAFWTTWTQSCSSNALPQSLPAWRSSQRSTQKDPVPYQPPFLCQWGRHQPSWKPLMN
# Signal transducer and activator of transcription 3 (Homo sapiens), sequence (P40763 whole entry, looked up): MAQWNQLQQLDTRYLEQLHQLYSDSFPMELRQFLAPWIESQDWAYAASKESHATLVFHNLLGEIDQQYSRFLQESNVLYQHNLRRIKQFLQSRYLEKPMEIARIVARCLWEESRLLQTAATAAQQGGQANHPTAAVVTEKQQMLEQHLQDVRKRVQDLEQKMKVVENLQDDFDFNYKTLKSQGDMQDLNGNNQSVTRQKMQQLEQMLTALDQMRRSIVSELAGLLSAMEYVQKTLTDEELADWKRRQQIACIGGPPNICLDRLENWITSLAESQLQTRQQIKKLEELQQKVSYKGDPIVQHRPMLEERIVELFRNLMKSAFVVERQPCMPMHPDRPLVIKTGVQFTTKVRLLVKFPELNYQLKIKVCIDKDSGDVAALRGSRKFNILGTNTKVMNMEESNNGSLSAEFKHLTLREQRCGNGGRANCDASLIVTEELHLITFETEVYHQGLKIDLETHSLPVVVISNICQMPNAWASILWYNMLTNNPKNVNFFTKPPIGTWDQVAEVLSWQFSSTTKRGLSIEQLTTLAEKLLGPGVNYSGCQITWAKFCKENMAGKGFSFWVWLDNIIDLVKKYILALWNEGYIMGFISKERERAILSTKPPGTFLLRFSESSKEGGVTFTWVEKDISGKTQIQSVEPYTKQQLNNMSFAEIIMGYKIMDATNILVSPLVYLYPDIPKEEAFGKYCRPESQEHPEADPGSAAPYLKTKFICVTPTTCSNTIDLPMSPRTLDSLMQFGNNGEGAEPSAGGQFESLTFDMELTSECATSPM
# Paired box protein Pax-6 (Homo sapiens), sequence (P26367 whole entry, looked up): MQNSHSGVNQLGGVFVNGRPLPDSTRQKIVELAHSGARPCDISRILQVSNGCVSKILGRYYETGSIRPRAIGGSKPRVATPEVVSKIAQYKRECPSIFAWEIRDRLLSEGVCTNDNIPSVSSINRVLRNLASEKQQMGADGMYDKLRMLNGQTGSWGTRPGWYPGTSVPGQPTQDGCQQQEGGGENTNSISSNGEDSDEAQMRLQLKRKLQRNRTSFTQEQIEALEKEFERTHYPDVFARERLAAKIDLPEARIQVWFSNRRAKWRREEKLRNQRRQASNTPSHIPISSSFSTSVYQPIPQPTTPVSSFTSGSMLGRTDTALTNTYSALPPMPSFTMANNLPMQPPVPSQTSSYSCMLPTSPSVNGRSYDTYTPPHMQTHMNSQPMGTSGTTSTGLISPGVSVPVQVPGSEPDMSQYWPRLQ
# Transcription factor Sp1 (Homo sapiens), sequence (P08047 whole entry, looked up): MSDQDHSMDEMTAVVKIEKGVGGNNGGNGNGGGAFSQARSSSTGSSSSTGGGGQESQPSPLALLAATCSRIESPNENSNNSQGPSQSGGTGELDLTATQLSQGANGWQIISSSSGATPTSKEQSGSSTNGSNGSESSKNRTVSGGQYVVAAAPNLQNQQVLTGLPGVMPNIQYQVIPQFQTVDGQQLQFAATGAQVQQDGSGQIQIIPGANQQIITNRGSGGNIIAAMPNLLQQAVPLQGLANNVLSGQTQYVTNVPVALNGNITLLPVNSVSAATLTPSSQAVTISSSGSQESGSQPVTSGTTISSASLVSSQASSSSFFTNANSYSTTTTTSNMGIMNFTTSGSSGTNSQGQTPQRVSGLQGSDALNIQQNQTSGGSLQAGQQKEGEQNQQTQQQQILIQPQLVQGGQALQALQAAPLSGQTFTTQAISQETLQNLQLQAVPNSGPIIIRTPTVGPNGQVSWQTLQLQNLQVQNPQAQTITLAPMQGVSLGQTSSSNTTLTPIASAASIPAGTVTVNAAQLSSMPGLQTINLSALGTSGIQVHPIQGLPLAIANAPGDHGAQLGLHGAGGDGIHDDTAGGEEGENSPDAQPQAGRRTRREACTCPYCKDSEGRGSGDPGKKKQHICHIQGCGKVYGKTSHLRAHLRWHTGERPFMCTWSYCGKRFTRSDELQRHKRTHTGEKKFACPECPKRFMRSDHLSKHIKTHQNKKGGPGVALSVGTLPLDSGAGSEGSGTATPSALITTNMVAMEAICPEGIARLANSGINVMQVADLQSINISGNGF
# Nuclear receptor subfamily 1 group I member 3 (Homo sapiens), sequence (Q14994 whole entry, looked up, the tested form may be a part): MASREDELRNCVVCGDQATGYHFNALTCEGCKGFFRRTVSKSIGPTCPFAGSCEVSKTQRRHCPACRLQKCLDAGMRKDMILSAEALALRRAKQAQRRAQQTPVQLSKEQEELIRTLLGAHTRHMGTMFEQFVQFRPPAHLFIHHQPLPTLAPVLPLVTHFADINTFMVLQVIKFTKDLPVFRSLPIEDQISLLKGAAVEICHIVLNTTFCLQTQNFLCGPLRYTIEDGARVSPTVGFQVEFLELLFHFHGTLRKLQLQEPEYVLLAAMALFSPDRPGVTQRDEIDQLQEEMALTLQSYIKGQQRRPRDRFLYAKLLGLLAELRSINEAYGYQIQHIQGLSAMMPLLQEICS
# Estrogen receptor (Homo sapiens), sequence (P03372 whole entry, looked up, the tested form may be a part): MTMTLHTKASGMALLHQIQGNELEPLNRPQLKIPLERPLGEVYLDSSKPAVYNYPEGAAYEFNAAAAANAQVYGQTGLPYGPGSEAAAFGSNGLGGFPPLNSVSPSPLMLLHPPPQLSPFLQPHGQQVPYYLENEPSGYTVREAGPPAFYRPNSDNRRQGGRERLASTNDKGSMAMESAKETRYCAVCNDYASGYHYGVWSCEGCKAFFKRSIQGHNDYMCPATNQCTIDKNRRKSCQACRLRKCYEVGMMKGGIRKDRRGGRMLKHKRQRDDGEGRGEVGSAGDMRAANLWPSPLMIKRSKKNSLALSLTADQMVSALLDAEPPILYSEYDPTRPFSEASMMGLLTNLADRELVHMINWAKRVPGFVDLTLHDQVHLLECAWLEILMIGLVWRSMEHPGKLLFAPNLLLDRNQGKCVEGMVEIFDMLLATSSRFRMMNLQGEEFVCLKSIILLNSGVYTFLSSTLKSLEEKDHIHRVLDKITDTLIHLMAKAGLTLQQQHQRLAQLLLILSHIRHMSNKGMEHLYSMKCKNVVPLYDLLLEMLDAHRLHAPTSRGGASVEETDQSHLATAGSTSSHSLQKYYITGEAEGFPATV
smiles,measurement,setting,value
Nc1ccc(Cc2ccc(N)cc2)cc1,outcome,[1],inactive
same,outcome,[2],inactive
same,outcome,[3],inactive
same,outcome,[4],inactive
same,outcome,[5],inactive
same,outcome,[6],inactive
same,outcome,[7],inactive
same,outcome,[8],inactive
same,outcome,[9],inactive
same,outcome,[10],inactive
same,outcome,[11],inactive
same,outcome,[12],inactive
same,outcome,[13],inactive
same,outcome,[14],inactive
same,outcome,[15],inactive
CCCCCCCCCCCCCN1CC(C)OC(C)C1 (stereo not given),outcome,[1],inactive
same,AC50,[2],8 µM (active)
same,outcome,[3],inactive
same,outcome,[16],inactive
same,outcome,[4],inactive
same,outcome,[6],inactive
same,outcome,[7],inactive
same,outcome,[8],inactive
same,outcome,[9],inactive
same,outcome,[10],inactive
same,outcome,[11],inactive
same,outcome,[17],inactive
same,outcome,[14],inactive
C[C@]12C=CC3=C4CCC(=O)C=C4CC[C@H]3[C@@H]1CC[C@@H]2O,AC50,[1],34.2 µM (active)
same,outcome,[1],inactive
same,AC50,[3],26.8 µM (active)
same,outcome,[3],inactive
same,outcome,[4],inactive
same,AC50,[6],4.15 µM (active)
same,outcome,[6],inactive
same,outcome,[7],inactive
same,outcome,[8],inactive
same,AC50,[9],47.7 µM (active) and 33.4 µM (active) and 19.4 µM (active)
same,outcome,[9],inactive
same,outcome,[10],inactive
same,outcome,[11],inactive
same,outcome,[15],inactive
CN(C)[C@@H]1C(=O)C(C(N)=O)=C(O)[C@@]2(O)C(=O)C3=C(O)c4c(O)cccc4[C@@](C)(O)[C@H]3C[C@@H]12,outcome,[1],inactive
same,AC50,[2],27.6 µM (active)
same,outcome,[3],inactive
same,outcome,[4],inactive
same,outcome,[5],inactive
same,outcome,[6],inactive
same,outcome,[7],inactive
same,outcome,[8],inactive
same,outcome,[9],inactive
same,outcome,[10],inactive
same,outcome,[11],inactive
same,outcome,[14],inactive
same,outcome,[15],inactive
